Only some compounds are listed: those with a hit (about 11% of all), similar ones and a draw of the others.
G9a inh = inhibitors of human histone lysine methyltransferase G9a; G9a H3K9 monomethylation, AlphaScreen, 2 h; Potency, µM (top dose mostly 102 µM), for inactives: top-dose activity, negative = inhibition, most hits filed as inhibitors; actives 8.8% (n = 350,000); further: on the % scale 0 is the no-effect control and ±100 the full control effect; nearly all actives have a fitted effect of over 75% in size
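Methyltransferase reactions run at room temperature for 2 h (20 nM enzyme, 500 nM biotin-H3K9 peptide, 20 uM SAM) after a 15 min compound preincubation; product detected by AlphaScreen beads and anti-H3K9me1 antibody.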
PLK1 PBD inh = blocks phosphopeptide binding to human PLK1 polo-box domain; Potency, µM, inactives show max response, negative = inhibition, usual class: inhibitors; actives 2.8% (n = 360,000); AID 720504; Plk1 PBD binding of FITC phosphopeptide, fluorescence polarization; further: series mostly up to about 57 µM; on the % scale 0 is the no-effect control and ±100 the full control effect; nearly all actives have a fitted effect of over 65% in size
VDR inh = blocks the human vitamin D receptor; Potency, µM, for inactives: max response, negative = inhibition, hits mostly inhibitors; actives 0.93% (n = 400,000); P11473; VDR-SRC2-3 peptide fluorescence polarization, 2 h; further: on the % scale 0 is the no-effect control and ±100 the full control effect
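Reagent solutions, kept cold and dark, are dispensed first; compounds are then pinned in at 23 nl, plates briefly spun, and incubated 2 h at ambient temperature. Inhibition of VDR–SRC2-3 peptide binding is read by fluorescence polarization.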
JMJD2A Tudor = inhibitors of human JMJD2A Tudor domain | O75164 | AlphaScreen JMJD2A-Tudor / H3K4me3 peptide binding | Potency, µM (titrated, usually from 114 µM), without a hit: at the top dose activity change, negative = inhibition, actives largely listed as inhibitors | actives 4.4% (n = 390,000) | AID 504339; further: on the % scale 0 is the no-effect control and ±100 the full control effect; nearly all actives have a fitted effect of over 50% in size
Target sequence (O75164 whole entry, looked up, the tested form may be a part): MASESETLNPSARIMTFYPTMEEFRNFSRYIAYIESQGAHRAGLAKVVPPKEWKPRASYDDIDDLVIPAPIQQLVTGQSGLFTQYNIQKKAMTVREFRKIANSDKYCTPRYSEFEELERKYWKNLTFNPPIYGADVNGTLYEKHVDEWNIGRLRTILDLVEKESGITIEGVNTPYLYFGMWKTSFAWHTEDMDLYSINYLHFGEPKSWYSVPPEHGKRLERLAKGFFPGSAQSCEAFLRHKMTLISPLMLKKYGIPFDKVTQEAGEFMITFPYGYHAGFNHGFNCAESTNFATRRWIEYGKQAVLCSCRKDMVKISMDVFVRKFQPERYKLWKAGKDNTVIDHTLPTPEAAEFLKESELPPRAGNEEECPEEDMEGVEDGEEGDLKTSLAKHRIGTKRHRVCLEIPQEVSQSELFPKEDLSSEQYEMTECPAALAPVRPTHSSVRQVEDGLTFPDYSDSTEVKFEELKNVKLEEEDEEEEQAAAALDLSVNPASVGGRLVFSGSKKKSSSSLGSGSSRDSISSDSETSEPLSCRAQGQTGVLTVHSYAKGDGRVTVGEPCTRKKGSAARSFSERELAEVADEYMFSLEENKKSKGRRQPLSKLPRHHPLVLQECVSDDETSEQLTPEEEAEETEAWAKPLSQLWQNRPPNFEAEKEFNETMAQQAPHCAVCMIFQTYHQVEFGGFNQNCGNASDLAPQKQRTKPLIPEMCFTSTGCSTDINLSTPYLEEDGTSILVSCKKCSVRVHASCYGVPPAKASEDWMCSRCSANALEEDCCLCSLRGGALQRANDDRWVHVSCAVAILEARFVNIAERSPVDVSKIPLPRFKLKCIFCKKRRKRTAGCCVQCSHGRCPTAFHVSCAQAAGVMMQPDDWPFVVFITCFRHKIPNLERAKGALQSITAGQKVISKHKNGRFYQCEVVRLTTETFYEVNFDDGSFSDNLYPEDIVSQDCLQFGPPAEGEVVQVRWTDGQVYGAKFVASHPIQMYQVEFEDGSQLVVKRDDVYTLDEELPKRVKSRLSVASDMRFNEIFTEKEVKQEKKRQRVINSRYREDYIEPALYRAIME
HP1b binding inh = inhibitors of HP1-beta chromodomain binding to methylated histone tails; P83916; AlphaScreen HP1-beta / biotin-H3K9me3 peptide binding; Potency, µM (doses to about 114 µM), for inactives: top-dose activity change, negative = inhibition, actives largely listed as inhibitors; actives 0.56% (n = 390,000); AID 540317; further: nearly all actives have a fitted effect of over 70% in size
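AlphaScreen: HP1-beta (50 nM) preformed 30 min with biotin-H3(1-18)K9me3 peptide (50 nM) in PBS pH 7.4, 0.01% Tween-20. Compound added for 30 min at RT, then streptavidin donor/nickel chelate acceptor beads (10 ug/mL) for 30 min.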
BAZ2B inh = BAZ2B (human) inhibition | Q9UIF8 | actives 4.4% (n = 360,000) | AlphaScreen BAZ2B-H3K14Ac peptide displacement | Potency, µM (series often up to 114 µM), for inactives: top-dose activity change, negative = inhibition, usual class: inhibitors | AID 504333; further: on the % scale 0 is the no-effect control and ±100 the full control effect; nearly all actives have a fitted effect of over 60% in size
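BAZ2B 50 nM plus b-H3(5-23)K14Ac 50 nM, PBS pH 7.4/0.01% Tween-20, 30 min RT; compound added (max 110 uM), 30 min RT; streptavidin donor/Ni-chelate acceptor beads 10 ug/mL final, 20 min dark; AlphaScreen read.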
The depositor's hits bear a star; ? = inconclusive; nt = no result shown; [ ] = remark or other dose. The call rests on the fitted dose curve; in most records, active means well fitted curve in the direction sought with a large enough effect; inconclusive means small, poorly fitted or top-dose-only effect, or another doubt; inactive means no such curve, though single readings can be large; an effect the other way counts as inactive or inconclusive. Potency means the concentration at half of the fitted maximal effect.

SMILES	G9a inh	PLK1 PBD inh	VDR inh	JMJD2A Tudor	HP1b binding inh	BAZ2B inh
CC(C)(C)NC(=O)COc1ccc(CNCc2cccnc2)cc1	-37%	?	-1%	89µM*	35%	?
Cc1ccc(NC(=O)c2c(C)oc3nc(C)nc(N4CCCC4)c23)c(C)c1	-10%[59 µM]	nt	2%	-16%	-6%	1%[57.1 µM]
CC1CCC/C(=N\NS(=O)(=O)c2ccccc2)C1 (stereo not drawn)	32µM*	?	-7%	-3%[11.4 µM]	21%	1%
CCNc1nc(NC(C)C)nc(NS(=O)(=O)c2ccc(C)cc2)n1	14%[59 µM]	2%	0%	4%	54%	-30%
COc1ccc2cc(C3CC(c4cccs4)=NN3S(C)(=O)=O)c(Cl)nc2c1 (stereo not drawn)	-7%[59 µM]	6.7µM*	-28%	?	-11%	0%
CC(=O)Nc1ccc(S(=O)(=O)Nc2nc3ccccc3nc2Sc2nncn2C)cc1	?	?	-11%	-20%	26%	23%
COc1cc(OC)cc(C(=O)NCCSc2c[nH]c3ccccc23)c1	45µM*	-8%	-15%	-31%	3%	-28%
O=S(=O)(Nc1ccc2c(c1)nc1n2CCN(Cc2ccccc2)C1)c1ccc(Cl)cc1	10µM*	-11%	-6%	-14%	57%	nt
CC(C)=CCN1CCN(Cc2cnc(C)s2)CC1CCO (stereo not drawn)	12%	-12%	7%	3%	16%	31%
CC(=O)/C(=N\Nc1ccc(C)cc1)N1CCOCC1	28µM*	3%	15%	-17%	15%	-1%
O=C(Nc1cc2c(cc1C(=O)c1ccc(Br)cc1)OCCO2)c1ccc(Cl)cc1	17%[59 µM]	nt	-18%	-10%	31%	2%
CC(=O)N1CCc2c(sc3c2c(=O)n(CCc2ccccc2)c(=O)n3Cc2ccc(Cl)cc2)C1	?	nt	-13%	-27%	11%	-32%
C=CCOc1ccccc1CNc1ccc2[nH]c(=O)[nH]c2c1	28µM*	-7%	8%	?	?	56µM*
COc1ccc(OC)c(NC(=O)c2cc(S(=O)(=O)NCCc3ccc(Cl)cc3)ccc2F)c1	1%[59 µM]	nt	7%	-28%	-6%	-2%
O=S(=O)(c1ccc(Cl)cc1)N1CCSC1c1ccco1 (stereo not drawn)	10%[59 µM]	-10%	-10%	-23%	20%	0%
COc1ccc(C2CC(=O)c3cc(-c4nc(-c5cccc([N+](=O)[O-])c5)cs4)c(=O)n(-c4ccccc4)c3C2)cc1 (stereo not drawn)	-7%[59 µM]	nt	-11%	-12%	14%	0%
S=C(NCCCc1cnc[nH]1)NCCCN(Cc1ccc(Cl)cc1)c1ncc(Br)cn1	nt	nt	-18%	50µM*	?	nt
O=C(NCC1CCCO1)c1cc2ccccc2oc1=O (stereo not drawn)	-1%[0.501 µM]	-1%	-1%	-4%	32%	-1%
CCNC(=S)NNC(=O)C(c1ccccc1)c1ccccc1	0%	-12%	2%	4%	29%	-1%
O=C(CCC(=O)Nc1ccccc1)NNS(=O)(=O)c1ccc(Cl)cc1	6.3µM*	19µM*	-16%	?	28%	-19%
CCc1ccccc1N(CC(=O)NC(C)(C)CC)C(=O)CCC(=O)Nc1nccs1	7%	4%	-16%	-1%	31%	?
CN(C(=O)CSc1nc(-c2ccc(C(C)(C)C)cc2)c(C#N)c(=O)[nH]1)C1CCCCC1	45µM*	?	?	-16%	25%	-27%[57.1 µM]
CC(=O)N1CCc2cc(S(=O)(=O)NC(Cc3ccccc3)C(=O)Nc3cc(C)ccc3C)ccc21 (stereo not drawn)	?	nt	-9%	-27%	19%	nt
COc1ccc(S(=O)(=O)N2CCCC(C(=O)N3CCN(Cc4ccccc4)CC3)C2)cc1Cl (stereo not drawn)	nt	-11%	nt	nt	nt	nt
Cc1cccc(NC(=O)C2C3C=CC(C4CC34)C2C(=O)O)c1 (stereo not drawn)	?	-17%	8%	-7%	24%	10%
SMILES	G9a inh	PLK1 PBD inh	VDR inh	JMJD2A Tudor	HP1b binding inh	BAZ2B inh
COc1cc(C(=O)O)ccc1O	-6%	-2%	-5%	-16%	27%	-3%
CCN(CC(=O)Nc1ccc(C#N)cc1)CC(=O)Nc1ccc2c(c1)OCCO2	nt	7%	nt	nt	nt	nt
Clc1ccc2nc(NCc3ccccc3)c3nncn3c2c1	7%[59 µM]	nt	-3%	9%	37%	-2%
O=C1C(=C(O)c2ccccc2)C(=O)c2ccccc21	?	-10%	-1%	89µM*	-1%	-5%
CCOc1ccc(NCc2cccn2-c2nnc(N3CCC(C(=O)NCCCN4C(C)CCCC4C)CC3)s2)cc1 (stereo not drawn)	40µM*	?	-13%	56µM*	-21%	40µM*
O=C(O)/C=C/c1cn(Cc2ccccc2)nc1-c1ccccc1	7%[59 µM]	-4%	0%	-14%	15%	3%
